The source made the active and inactive calls.
How the values were obtained:
[1] = target: Albumin (Bos taurus) (UniProt P02769); assay: compounds binding labelled BSA control protein – biochemical, small-molecule microarray, Alexa647 label, 635/667 nm fluorescence, artefact control for SMM control protein annotation, profiling panel (AID 1118); conditions: BSA-A647 binding, fluorescence 635 nm, higher = more signal;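 also: score merges 667 nm emission intensity and signal-to-noise per printed compound spot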
[2] = probe aXIP binding to arrayed compounds – biochemical, NeuroSMM set, 635/667 nm fluorescence, primary screen (AID 1119); conditions: small-molecule microarray, higher = more signal, called active from +8 up or from −8 down;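 also: probe is the protein aXip251-270 applied at 1 µg/mL to compound-printed slides; binding of probe to printed compounds measured as 667 nm fluorescence plus signal to noise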
[3] = probe aNOTCH3 binding on compound microarray – biochemical, small-molecule microarray, 635/667 nm fluorescence, primary screen (AID 1120); conditions: higher = more signal;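 also: probe is a biotin-tagged antibody raised against NOTCH3 rather than NOTCH3 protein; score merges spot fluorescence near 667 nm with spot signal to noise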
[4] = probe aNOTCH2 binding on compound microarray – biochemical, small-molecule microarray, 635/667 nm fluorescence, primary screen (AID 1121); conditions: higher = more signal;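 also: score merges feature fluorescence read at 667 nm with its signal to noise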
[5] = target: Carbonic anhydrase 2 (Homo sapiens) (UniProt P00918); assay: compounds binding carbonic anhydrase 2 – biochemical, small-molecule microarray, Alexa647-labelled CAII, profiling panel (AID 1122); conditions: CAII-A647 binding fluorescence, higher = more signal
[6] = COS7 lysate on small-molecule microarray, probe aHis, 635 nm (AID 1123); conditions: COS7 cell lysate, fluorescence, higher = more signal;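 also: z-score combines 667nm fluorescence intensity with signal-to-noise per printed compound spot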
[7] = probe aLAP1 signal on lysate-treated microarray – cell lysate, small-molecule microarray, COS7 lysate, primary screen (AID 1124); conditions: probe aLAP1, fluorescence, higher = more signal;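 also: lysate comes from COS7 cells expressing LAP1 and is applied at 0.3 µg/mL; score merges spot fluorescence near 667 nm with signal-to-noise over triplicate slides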
[8] = test system: Sam68 (KHDRBS1); assay: compounds binding KHDRBS1 protein – biochemical, small-molecule microarray, 635 nm fluorescence, primary screen (AID 1125); conditions: higher = more signal;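 also: score merges 667 nm channel intensity with signal to noise over triplicate slides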
[9] = test system: Chordin-like protein 2 (CHRDL2); assay: compounds binding chordin-like 2 – biochemical, small-molecule microarray, 635 nm fluorescence, primary screen (AID 1126); conditions: fluorescence 635 nm, higher = more signal;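 also: printed compound slides probed with Chrdl2 protein at 4 µg/mL for 1 h at 4 C; score merges 667 nm emission intensity with signal to noise over three replicate slides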
[10] = target: Concanavalin-A (Canavalia ensiformis) (UniProt P02866); assay: compounds binding concanavalin A lectin – biochemical, small-molecule microarray, Alexa647 label, 635 nm, artefact control for SMM control protein annotation, primary screen (AID 1127); conditions: ConA-A647 binding fluorescence, higher = more signal;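 also: z combines 667 nm emission intensity with signal-to-noise across three replicate slides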
Concanavalin-A (Canavalia ensiformis), sequence (P02866 whole entry, looked up): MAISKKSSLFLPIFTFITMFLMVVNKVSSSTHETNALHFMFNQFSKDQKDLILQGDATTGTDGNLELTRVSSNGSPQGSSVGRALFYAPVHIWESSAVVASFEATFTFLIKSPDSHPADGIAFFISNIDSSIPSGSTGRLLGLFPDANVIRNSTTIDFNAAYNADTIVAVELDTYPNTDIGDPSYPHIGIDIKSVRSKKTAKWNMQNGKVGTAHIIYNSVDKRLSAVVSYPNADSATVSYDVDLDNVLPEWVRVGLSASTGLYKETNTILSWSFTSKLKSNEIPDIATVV

Albumin (Bos taurus), sequence (P02769 whole entry, looked up): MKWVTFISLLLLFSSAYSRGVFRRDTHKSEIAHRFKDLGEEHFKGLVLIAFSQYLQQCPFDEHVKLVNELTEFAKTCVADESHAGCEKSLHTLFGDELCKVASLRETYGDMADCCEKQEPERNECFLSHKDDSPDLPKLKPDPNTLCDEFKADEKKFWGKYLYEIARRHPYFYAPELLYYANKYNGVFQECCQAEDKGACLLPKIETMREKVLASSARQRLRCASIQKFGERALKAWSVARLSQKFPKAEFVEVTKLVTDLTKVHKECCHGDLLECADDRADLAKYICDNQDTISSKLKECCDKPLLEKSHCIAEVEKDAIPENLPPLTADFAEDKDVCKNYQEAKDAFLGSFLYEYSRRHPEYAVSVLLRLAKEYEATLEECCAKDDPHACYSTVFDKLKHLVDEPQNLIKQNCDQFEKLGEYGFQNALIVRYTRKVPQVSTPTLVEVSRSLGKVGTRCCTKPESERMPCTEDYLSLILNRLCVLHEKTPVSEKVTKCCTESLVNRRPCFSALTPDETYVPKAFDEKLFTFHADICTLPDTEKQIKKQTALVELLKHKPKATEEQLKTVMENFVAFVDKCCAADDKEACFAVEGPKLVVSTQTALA

SMILES	composite z-score [1]	composite Z-score [2]	composite z-score [3]	composite z-score [4]	composite z-score [5]	composite z-score [6]	composite z-score [7]	composite z-score [8]	composite z-score [9]	composite z-score [10]
CC(C)c1ccc(NN2C(C(O)c3cccc(O)c3)C=CC3C(=O)N(c4ccccc4)C(=O)C32)cc1 (stereo not given)	1	1 (inactive)	0.374	0.0572	0.798	2.53	0.279	1.35	-0.678	1.14
NC(=O)NCC#Cc1ccc2c(c1)[C@]1(C(=O)N2)[C@H](C(=O)NC[C@H](O)c2ccccc2)[C@H]2C(=O)O[C@H](c3ccccc3)[C@H](c3ccccc3)N2[C@@H]1c1ccc(O)cc1	0.496	0.58 (inactive)	0.51	0.159	0.501	2.15	0.743	0.998	0.395	1.13
COc1ccc(CCNC(=O)[C@@H]2c3ccccc3C(=O)N(Cc3ccc(OC(F)(F)F)cc3)[C@H]2c2ccc(CO)cc2)cc1	0.59	-0.313 (inactive)	-0.0077	-0.0029	0.497	1.53	0.983	1.07	0.0372	0.485
COCCCNC(=O)[C@@]1(c2ccc([N+](=O)[O-])cc2)CC(=O)N(CC23CC4CC(CC(C4)C2)C3)[C@@H]1c1ccc(CO)cc1	0.197	0.324 (inactive)	0.204	-0.117	0.43	0.726	0.375	1.28	0.556	1.08
COC(=O)c1ccc(OC)c(/C=C\CC(OC(C)=O)c2ccccc2)c1 (stereo not given)	0.652	-0.192 (inactive)	-0.276	-0.149	0.971	0.718	-0.0984	-0.215	1.1	1.15
O=C1O[C@@H](c2ccccc2)[C@@H](c2ccccc2)N2[C@@H](c3ccc(O)cc3)[C@]3(C(=O)Nc4ccc(C#CC5(O)CCCCCC5)cc43)[C@@H](C(=O)N3CCCCCCC3)[C@H]12	0.748	6.76 (inactive)	2.12	1.06	0.742	3.88	0.894	1.33	1.55	1.12
COc1ccc(C#Cc2ccc3c(c2)[C@]2(C(=O)N3)[C@H](c3ccc(O)cc3)N3[C@H](c4ccccc4)[C@H](c4ccccc4)OC(=O)[C@H]3[C@@H]2C(=O)NC[C@H](O)c2ccccc2)cc1	0.363	-0.118 (inactive)	0.0319	-0.189	0.295	2.78	0.0766	0.81	0.0813	1.17
CC(C)(C)N1CC=CC23O[C@@H]4C=CCOC(=O)[C@@H]4[C@H]2C(=O)N(CCCCCO)[C@@H]3C1=O (stereo not given in full)	0.485	1.1 (inactive)	-0.406	-0.229	0.82	0.121	1.25	-0.87	-0.612	-2.63
CC(C)N1C(=O)[C@@]2(c3ccc([N+](=O)[O-])cc3)CC(=O)N(CC34CC5CC(CC(C5)C3)C4)[C@@H]2c2ccc(CO)cc21	-0.747	-0.0775 (inactive)	0.49	-0.237	-0.531	0.773	0.632	-0.507	-1.27	0.134
Cc1ccc(S[C@]2(C(=O)NCc3ccccc3)CC(=O)N(Cc3ccccc3Cl)[C@@H]2c2ccc(CO)cc2I)cc1	0.451	-0.422 (inactive)	-0.275	-0.198	0.721	0.616	0.198	-0.414	-1.03	-0.139
CCOC(=O)C1=C[C@@H](CC)N(S(=O)(=O)c2ccc(C)cc2)[C@H]1c1ccccc1	0.874	0.339 (inactive)	0.0539	0.0572	0.526	1.35	0.83	1.29	0.0777	1.1
CCC[C@@H]1C=C(C(=O)O)[C@H](c2ccc(C)cc2)N1S(=O)(=O)c1ccc(C)cc1	0.972	0.102 (inactive)	0.195	0.0029	0.799	2.71	0.738	1.33	-0.802	0.757
N#Cc1ccc(NN2C(C(O)c3cccs3)C=CC3C(=O)N(c4ccccc4)C(=O)C32)cc1 (stereo not given)	0.536	0.388 (inactive)	0.144	-0.0136	0.817	2.28	0.672	1.01	-0.0869	1.02
O=C1N(CCS(=O)(=O)c2ccccc2)c2ccccc2C[C@@]12COC(c1ccc(OCCCO)cc1)=N2	-0.746	-0.279 (inactive)	0.364	0.314	0.636	2.4	0.266	1.3	0.866	1.15
N[C@@H](Cc1ccccc1)Cn1cc(-c2ccccc2)nn1	0.656	-0.254 (inactive)	0.0879	-0.053	-0.062	0.281	0.954	0.406	0.53	-0.109
CCOC(=O)C[C@H]1[C@H](OC(=O)c2ccccc2-c2ccccc2)[C@@H](NC(=O)Cc2ccc(OC)cc2)c2cc(OCCCO)ccc2N1C(=O)c1ccccc1	0.176	0.0843 (inactive)	-0.113	-0.155	-0.0951	0.157	-0.0152	-0.0445	0.0492	-0.393

From PubChem BioAssay
